target: Serine/threonine-protein kinase Nek6 (Homo sapiens) (UniProt Q9HC98); conditions: at 1 µM
Sequence (Q9HC98 whole entry): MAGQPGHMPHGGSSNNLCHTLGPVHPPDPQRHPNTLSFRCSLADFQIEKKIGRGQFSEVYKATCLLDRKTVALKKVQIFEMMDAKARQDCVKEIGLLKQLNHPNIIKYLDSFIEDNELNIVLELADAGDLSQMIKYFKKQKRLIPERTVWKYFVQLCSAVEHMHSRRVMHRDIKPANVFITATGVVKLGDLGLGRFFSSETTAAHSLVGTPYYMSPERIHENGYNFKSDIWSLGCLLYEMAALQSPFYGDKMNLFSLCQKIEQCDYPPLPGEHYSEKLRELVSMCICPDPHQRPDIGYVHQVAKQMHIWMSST

| Compound | residual activity |
| --- | --- |
| CC(C)[C@H](CO)Nc1nc(Nc2cccc(Cl)c2)c2ncn(C(C)C)c2n1 | 117% (inactive) |
| C[S+]([O-])c1ccc(-c2nc(-c3ccc(F)cc3)c(-c3ccncc3)[nH]2)cc1 (stereo not drawn) | 112% (inactive) |
| CN[C@@H]1C[C@H]2O[C@@](C)([C@@H]1OC)n1c3ccccc3c3c4c(c5c6ccccc6n2c5c31)C(=O)NC4 | 75% (inactive) |
| COC(=O)[C@@]1(O)C[C@H]2O[C@]1(C)n1c3ccccc3c3c4c(c5c6ccccc6n2c5c31)C(=O)NC4 | 104% (inactive) |
| c1cc(-c2cnn3cc(-c4ccc(OCCN5CCCCC5)cc4)cnc23)ccn1 | 118% (inactive) |
| CC(C)(C)c1cc(C=C(C#N)C#N)cc(Br)c1O | 117% (inactive) |
| O=c1[nH]c2ccccc2n1C1CCN(Cc2ccc(-c3nc4cc5[nH]cnc5cc4nc3-c3ccccc3)cc2)CC1 | 109% (inactive) |
| CCc1nc(-c2ccc(OC)cc2)[nH]c1-c1ccncc1 | 116% (inactive) |
| O=C1Nc2ccc3ncsc3c2/C1=C/c1c[nH]cn1 | 80% (inactive) |

target: Serine/threonine-protein kinase Nek6 (Homo sapiens) (UniProt Q9HC98); conditions: at 10 µM

| Compound | residual activity [%] |
| --- | --- |
| O=[N+]([O-])/C=C/c1ccc2c(c1)OCO2 | 113 |
| COc1cc2ncnc(Nc3ccc(OCc4ccccc4)cc3)c2cc1OC | 94 |
| CC(C)[C@H](CO)Nc1nc(Nc2cccc(Cl)c2)c2ncn(C(C)C)c2n1 | 122 |
| C[S+]([O-])c1ccc(-c2nc(-c3ccc(F)cc3)c(-c3ccncc3)[nH]2)cc1 (stereo not drawn) | 103 |
| CN[C@@H]1C[C@H]2O[C@@](C)([C@@H]1OC)n1c3ccccc3c3c4c(c5c6ccccc6n2c5c31)C(=O)NC4 | 72 |
| COC(=O)[C@@]1(O)C[C@H]2O[C@]1(C)n1c3ccccc3c3c4c(c5c6ccccc6n2c5c31)C(=O)NC4 | 120 |
| c1cc(-c2cnn3cc(-c4ccc(OCCN5CCCCC5)cc4)cnc23)ccn1 | 106 |
| CC(C)(C)c1cc(C=C(C#N)C#N)cc(Br)c1O | 118 |
| CCn1cnc2c(Nc3cccc(Cl)c3)nc(N[C@@H]3CCCC[C@@H]3N)nc21 | 126 |
| O=c1[nH]c2ccccc2n1C1CCN(Cc2ccc(-c3nc4cc5[nH]cnc5cc4nc3-c3ccccc3)cc2)CC1 | 116 |
| CCc1nc(-c2ccc(OC)cc2)[nH]c1-c1ccncc1 | 117 |
| O=C1Nc2ccc3ncsc3c2/C1=C/c1c[nH]cn1 | 77 |
| COc1ccc2c(c[n+](C)c3c4cc5c(cc4ccc23)OCO5)c1OC | 68 |

target: Serine/threonine-protein kinase Nek7 (Homo sapiens) (UniProt Q8TDX7); conditions: at 1 µM
Sequence (Q8TDX7 whole entry, looked up): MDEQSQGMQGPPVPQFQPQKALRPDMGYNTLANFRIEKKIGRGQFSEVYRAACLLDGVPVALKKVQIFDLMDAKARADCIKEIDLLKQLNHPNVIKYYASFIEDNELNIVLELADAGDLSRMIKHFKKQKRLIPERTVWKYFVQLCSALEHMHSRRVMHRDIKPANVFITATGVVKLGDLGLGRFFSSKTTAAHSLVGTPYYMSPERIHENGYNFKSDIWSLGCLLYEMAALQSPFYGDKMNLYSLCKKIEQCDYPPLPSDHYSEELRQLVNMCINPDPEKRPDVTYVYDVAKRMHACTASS

| Compound | residual activity |
| --- | --- |
| O=[N+]([O-])/C=C/c1ccc2c(c1)OCO2 | 99% (inactive) |
| COc1cc2ncnc(Nc3ccc(OCc4ccccc4)cc3)c2cc1OC | 98% (inactive) |
| CC(C)[C@H](CO)Nc1nc(Nc2cccc(Cl)c2)c2ncn(C(C)C)c2n1 | 102% (inactive) |
| C[S+]([O-])c1ccc(-c2nc(-c3ccc(F)cc3)c(-c3ccncc3)[nH]2)cc1 (stereo not drawn) | 101% (inactive) |
| COC(=O)[C@@]1(O)C[C@H]2O[C@]1(C)n1c3ccccc3c3c4c(c5c6ccccc6n2c5c31)C(=O)NC4 | 103% (inactive) |
| c1cc(-c2cnn3cc(-c4ccc(OCCN5CCCCC5)cc4)cnc23)ccn1 | 106% (inactive) |
| CC(C)(C)c1cc(C=C(C#N)C#N)cc(Br)c1O | 114% (inactive) |
| O=C1c2ccccc2-c2nc3nnnn3nc21 | 116% (inactive) |
| O=c1[nH]c2ccccc2n1C1CCN(Cc2ccc(-c3nc4cc5[nH]cnc5cc4nc3-c3ccccc3)cc2)CC1 | 111% (inactive) |
| N/C(=N\[N+](=O)[O-])N/N=C\c1ccc(-c2cccc([N+](=O)[O-])c2)o1 | 93% (inactive) |
| CCc1nc(-c2ccc(OC)cc2)[nH]c1-c1ccncc1 | 106% (inactive) |
| O=C1Nc2ccc3ncsc3c2/C1=C/c1c[nH]cn1 | 84% (inactive) |
| COc1ccc2c(c[n+](C)c3c4cc5c(cc4ccc23)OCO5)c1OC | 100% (inactive) |

target: Serine/threonine-protein kinase Nek7 (Homo sapiens) (UniProt Q8TDX7); conditions: at 10 µM

| Compound | residual activity |
| --- | --- |
| O=[N+]([O-])/C=C/c1ccc2c(c1)OCO2 | 114% (inactive) |
| COc1cc2ncnc(Nc3ccc(OCc4ccccc4)cc3)c2cc1OC | 89% (inactive) |
| C[S+]([O-])c1ccc(-c2nc(-c3ccc(F)cc3)c(-c3ccncc3)[nH]2)cc1 (stereo not drawn) | 116% (inactive) |
| COC(=O)[C@@]1(O)C[C@H]2O[C@]1(C)n1c3ccccc3c3c4c(c5c6ccccc6n2c5c31)C(=O)NC4 | 95% (inactive) |
| c1cc(-c2cnn3cc(-c4ccc(OCCN5CCCCC5)cc4)cnc23)ccn1 | 104% (inactive) |
| CC(C)(C)c1cc(C=C(C#N)C#N)cc(Br)c1O | 116% (inactive) |
| CCn1cnc2c(Nc3cccc(Cl)c3)nc(N[C@@H]3CCCC[C@@H]3N)nc21 | 112% (inactive) |
| O=C1c2ccccc2-c2nc3nnnn3nc21 | 105% (inactive) |
| O=c1[nH]c2ccccc2n1C1CCN(Cc2ccc(-c3nc4cc5[nH]cnc5cc4nc3-c3ccccc3)cc2)CC1 | 69% (inactive) |
| N/C(=N\[N+](=O)[O-])N/N=C\c1ccc(-c2cccc([N+](=O)[O-])c2)o1 | 90% (inactive) |
| CCc1nc(-c2ccc(OC)cc2)[nH]c1-c1ccncc1 | 104% (inactive) |
| O=C1Nc2ccc3ncsc3c2/C1=C/c1c[nH]cn1 | 63% (inactive) |
| COc1ccc2c(c[n+](C)c3c4cc5c(cc4ccc23)OCO5)c1OC | 137% (inactive) |
